According to PubChem BioAssay:
Activity calls are given as the source filed them.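 The calls were made as follows, unless noted: active = normalized viability below 100% at a tested concentration; inactive = the rest.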

Legend:
[1] = viability loss with induced miR-34 in A549 – imaging, A549 dox-inducible miR-34, nuclei and caspase counts, primary screen (AID 1347080;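 active = compounds whose cell count with miR-34 switched on is under 0.7 times the count with it off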); settings: A549 miR-34 inducible, Hoechst nuclei count, 48 h
[2] = MELAS cybrid and Rieske KO viability enhancers – cell-based, MELAS cybrids, Rieske KO mouse fibroblasts, CellTiter-Glo, primary screen (AID 1508586;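 active = mean z-score across replicates of 1.96 or higher in either the MELAS or the Rieske mutant cell line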;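 also: z relative to plate mean and SD of compound and empty wells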); settings: low glucose
[3] = drug combination growth inhibition, ovarian cancer – cell-based, oncology-focused library, rucaparib conditional, profiling panel (AID 1508598); settings: patient-derived ovarian cancer cells, CellTiter-Glo viability, 144 h, stronger effect = lower value
[4] = stronger effect = lower value, cell number ratio, induced over uninduced
[5] = measured here: relative caspase fold change +Dox/-Dox
[6] = measured here: total cells with miR-34 induction, stronger effect = lower value
[7] = measured here: total cells without miR-34 induction
[8] = MELAS cybrid survival, CellTiter-Glo 48 h, stronger effect = higher value
[9] = Rieske KO mouse fibroblast survival, CellTiter-Glo 72 h
[10] = at 0.000305 µM, OCI-C5x cells, with rucaparib 10 µM, 100% = cells with rucaparib alone
[11] = at 0.000305 µM, OCI-C5x cells, without rucaparib
[12] = at 0.000305 µM, OCI-P5x cells, with rucaparib 20 µM, 100% = cells with rucaparib alone
[13] = at 0.000305 µM, OCI-P5x cells, without rucaparib
[14] = at 0.00122 µM, OCI-C5x cells, with rucaparib 10 µM, 100% = cells with rucaparib alone
[15] = at 0.00122 µM, OCI-C5x cells, without rucaparib
[16] = at 0.00122 µM, OCI-P5x cells, with rucaparib 20 µM, 100% = cells with rucaparib alone
[17] = at 0.00122 µM, OCI-P5x cells, without rucaparib
[18] = at 0.00488 µM, OCI-C5x cells, with rucaparib 10 µM, 100% = cells with rucaparib alone
[19] = at 0.00488 µM, OCI-C5x cells, without rucaparib
[20] = at 0.00488 µM, OCI-P5x cells, with rucaparib 20 µM, 100% = cells with rucaparib alone
[21] = at 0.00488 µM, OCI-P5x cells, without rucaparib
[22] = at 0.0195 µM, OCI-C5x cells, with rucaparib 10 µM, 100% = cells with rucaparib alone
[23] = at 0.0195 µM, OCI-C5x cells, without rucaparib
[24] = at 0.0195 µM, OCI-P5x cells, with rucaparib 20 µM, 100% = cells with rucaparib alone
[25] = at 0.0195 µM, OCI-P5x cells, without rucaparib
[26] = at 0.0781 µM, OCI-C5x cells, with rucaparib 10 µM, 100% = cells with rucaparib alone
[27] = at 0.0781 µM, OCI-C5x cells, without rucaparib
[28] = at 0.0781 µM, OCI-P5x cells, with rucaparib 20 µM, 100% = cells with rucaparib alone
[29] = at 0.0781 µM, OCI-P5x cells, without rucaparib
[30] = at 0.313 µM, OCI-C5x cells, with rucaparib 10 µM, 100% = cells with rucaparib alone
[31] = at 0.313 µM, OCI-C5x cells, without rucaparib
[32] = at 0.313 µM, OCI-P5x cells, with rucaparib 20 µM, 100% = cells with rucaparib alone
[33] = at 0.313 µM, OCI-P5x cells, without rucaparib
[34] = at 1.25 µM, OCI-C5x cells, with rucaparib 10 µM, 100% = cells with rucaparib alone
[35] = at 1.25 µM, OCI-C5x cells, without rucaparib
[36] = at 1.25 µM, OCI-P5x cells, with rucaparib 20 µM, 100% = cells with rucaparib alone
[37] = at 1.25 µM, OCI-P5x cells, without rucaparib
[38] = at 5 µM, OCI-C5x cells, with rucaparib 10 µM, 100% = cells with rucaparib alone
[39] = at 5 µM, OCI-C5x cells, without rucaparib
[40] = at 5 µM, OCI-P5x cells, with rucaparib 20 µM, 100% = cells with rucaparib alone
[41] = at 5 µM, OCI-P5x cells, without rucaparib

NC(=O)CCCSc1nc(N)nc(-c2c(Cl)cc3c4c(cccc24)COC3)n1
0.479: fold change [1, 5]
2430: cell count [1, 6]
active: z-score [2, 8] 2.88 | viability [3, 11] 95.8% | viability [3, 16] 98% | viability [3, 17] 96.2% | viability [3, 21] 98.7% | viability [3, 25] 94.9% | viability [3, 27] 98.7% | viability [3, 28] 16.9% | viability [3, 29] 38.5% | viability [3, 30] 74.7% | viability [3, 31] 35.4% | viability [3, 32] 14.5% | viability [3, 33] 8.07% | viability [3, 34] 16% | viability [3, 35] 7.19% | viability [3, 36] 7.31% | viability [3, 37] 5.49% | viability [3, 38] 9.52% | viability [3, 39] 6.09% | viability [3, 40] 4.5% | viability [3, 41] 3.17%
2570: cell count [1, 7]
inactive: fold change [1, 4] 0.945 | viability [3, 10] 109% | viability [3, 12] 104% | viability [3, 13] 102% | viability [3, 14] 107% | viability [3, 15] 101% | viability [3, 18] 114% | viability [3, 19] 103% | viability [3, 20] 106% | viability [3, 22] 125% | viability [3, 23] 111% | viability [3, 24] 103% | viability [3, 26] 147%
-2.67: z-score [2, 9]

Cc1[nH]c(C=C2C(=O)Nc3ccc(S(=O)(=O)N(C)c4cccc(Cl)c4)cc32)c(C)c1C(=O)N1CCN(C)CC1
active: viability [3, 16] 92.9% | viability [3, 17] 98.8% | viability [3, 20] 89.6% | viability [3, 21] 96.9% | viability [3, 24] 96.9% | viability [3, 25] 94.2% | viability [3, 41] 58.4%
3230: cell count [1, 7]
3050: cell count [1, 6]
0.91: fold change [1, 5]
inactive: fold change [1, 4] 0.944 | z-score [2, 8] -0.734 | viability [3, 10] 109% | viability [3, 11] 113% | viability [3, 12] 106% | viability [3, 13] 104% | viability [3, 14] 117% | viability [3, 15] 112% | viability [3, 18] 118% | viability [3, 19] 113% | viability [3, 22] 116% | viability [3, 23] 126% | viability [3, 26] 120% | viability [3, 27] 125% | viability [3, 28] 104% | viability [3, 29] 102% | viability [3, 30] 122% | viability [3, 31] 131% | viability [3, 32] 113% | viability [3, 33] 107% | viability [3, 34] 138% | viability [3, 35] 151% | viability [3, 36] 114% | viability [3, 37] 107% | viability [3, 38] 133% | viability [3, 39] 126% | viability [3, 40] 102%
-1.1: z-score [2, 9]

Cc1cc([N+](=O)[O-])ccc1NS(=O)(=O)c1cc(Cl)ccc1Cl
active: viability [3, 12] 74.5% | viability [3, 13] 83.8% | viability [3, 16] 65.9% | viability [3, 17] 73.5% | viability [3, 20] 62.7% | viability [3, 21] 74.6% | viability [3, 24] 65.1% | viability [3, 25] 76.4% | viability [3, 28] 99.2% | viability [3, 33] 99.3% | viability [3, 36] 96.3% | viability [3, 37] 89.4% | viability [3, 38] 99.8% | viability [3, 39] 87% | viability [3, 40] 91.1% | viability [3, 41] 70.2%
0.518: fold change [1, 5]
3670: cell count [1, 6]
3730: cell count [1, 7]
-3.52: z-score [2, 9]
inactive: fold change [1, 4] 0.984 | z-score [2, 8] -0.622 | viability [3, 10] 116% | viability [3, 11] 110% | viability [3, 14] 122% | viability [3, 15] 118% | viability [3, 18] 120% | viability [3, 19] 111% | viability [3, 22] 118% | viability [3, 23] 110% | viability [3, 26] 122% | viability [3, 27] 121% | viability [3, 29] 101% | viability [3, 30] 109% | viability [3, 31] 115% | viability [3, 32] 101% | viability [3, 34] 102% | viability [3, 35] 123%

CC(C)(C)C(=O)Nc1ccc2c(c1)C(=O)C(=O)c1ccccc1-2
833: cell count [1, 6]
-7.92: z-score [2, 9]
0.69: fold change [1, 5]
inactive: fold change [1, 4] 1.31 | z-score [2, 8] 0.258 | viability [3, 10] 109% | viability [3, 11] 109% | viability [3, 14] 127% | viability [3, 15] 103% | viability [3, 18] 116% | viability [3, 19] 114% | viability [3, 22] 119% | viability [3, 23] 112% | viability [3, 26] 118% | viability [3, 27] 113% | viability [3, 31] 112% | viability [3, 34] 114% | viability [3, 35] 113% | viability [3, 36] 103% | viability [3, 37] 104% | viability [3, 39] 107%
636: cell count [1, 7]
active: viability [3, 12] 95.2% | viability [3, 13] 90.7% | viability [3, 16] 99.1% | viability [3, 17] 91.1% | viability [3, 20] 78.7% | viability [3, 21] 63.1% | viability [3, 24] 79% | viability [3, 25] 64.3% | viability [3, 28] 63.5% | viability [3, 29] 45.6% | viability [3, 30] 81.1% | viability [3, 32] 29.6% | viability [3, 33] 18.8% | viability [3, 38] 70.9% | viability [3, 40] 2.26% | viability [3, 41] 7.62%

OCCn1cc(-c2ccc3c(c2)CCC3=NO)c(-c2ccncc2)n1
0.852: fold change [1, 5]
7830: cell count [1, 6]
active: viability [3, 12] 91.8% | viability [3, 13] 92.8% | viability [3, 17] 92.9% | viability [3, 19] 92.1% | viability [3, 28] 99% | viability [3, 32] 95.5% | viability [3, 33] 93.7% | viability [3, 36] 90.7% | viability [3, 37] 96.5% | viability [3, 40] 88.8% | viability [3, 41] 98%
0.407: z-score [2, 9]
7730: cell count [1, 7]
inactive: fold change [1, 4] 1.01 | z-score [2, 8] -0.459 | viability [3, 10] 116% | viability [3, 11] 107% | viability [3, 14] 114% | viability [3, 15] 113% | viability [3, 16] 103% | viability [3, 18] 120% | viability [3, 20] 103% | viability [3, 21] 101% | viability [3, 22] 116% | viability [3, 23] 121% | viability [3, 24] 102% | viability [3, 25] 101% | viability [3, 26] 115% | viability [3, 27] 122% | viability [3, 29] 103% | viability [3, 30] 118% | viability [3, 31] 125% | viability [3, 34] 118% | viability [3, 35] 131% | viability [3, 38] 124% | viability [3, 39] 137%

CC(NCc1ccc(OCc2cccc(F)c2)cc1)C(N)=O (stereo unspecified)
0.667: z-score [2, 9]
8360: cell count [1, 7]
7820: cell count [1, 6]
1.08: fold change [1, 5]
inactive: fold change [1, 4] 0.935 | z-score [2, 8] -0.428
